High-throughput results deposited in PubChem by several laboratories.
An excerpt weighted towards active compounds, which were near 5% of everything screened.
SENP6 inh = blocks the human protease SENP6 | inhibition, % at 10 µM | Q9GZR1 | Recombinant SENP6 catalytic domain, aminoluciferin luminescence | hit rate 1.8% among 330,000;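 active means inhibition above about 50% at the single tested dose, limit read from the data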
SENP7 inh = inhibitors of human SENP7 protease; Q9BQF6; recombinant SENP7, Z-RLRGG-aminoluciferin luminescence, 40 min; inhibition, % at 5 µM; hit rate 1.5% among 330,000; AID 434973;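 active means inhibition above about 50% at the single test dose, limit read from the data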
AHR activator = activators of human aryl hydrocarbon receptor. AHR-responsive luciferase reporter cells, luminescence. hit rate 2.5% among 320,000. activation, % at 5 µM. AID 2796. P35869; in the data active means activation above about 47%
EBI2 block = antagonists of human EBI2 receptor; P32249; EBI2 beta-arrestin recruitment, luminescence, 7a,25-OHC stimulated; inhibition, % at 5 µM; hit rate 0.81% among 360,000; AID 651636; in the data active means inhibition above about 38%;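 further: enzyme fragment complementation signal reports receptor beta-arrestin coupling in cells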
SENP8 block-1 = inhibitors of human SENP8 protease; Q96LD8; recombinant SENP8, Nedd8 substrate fluorescence; inhibition, % at 20 µM; hit rate 0.64% among 360,000; in the data active means inhibition mostly above about 40%, no sharp cut-off; inactive means mostly below about 27%
Target sequence (Q96LD8 whole entry, looked up): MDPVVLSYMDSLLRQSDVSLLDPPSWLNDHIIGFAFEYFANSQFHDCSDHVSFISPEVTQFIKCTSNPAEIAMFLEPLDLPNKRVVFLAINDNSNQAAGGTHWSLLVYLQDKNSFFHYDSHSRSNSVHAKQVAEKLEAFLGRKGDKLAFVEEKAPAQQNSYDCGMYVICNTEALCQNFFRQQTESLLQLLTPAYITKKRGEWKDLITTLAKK
SENP8 block-2 = inhibitors of human SENP8 protease | hit rate 1.2% among 330,000 | purified SENP8, Z-RLRGG-aminoluciferin cleavage, luminescence | inhibition, % at 10 µM | Q96LD8 | AID 2540; in the data active means inhibition above about 50%
SENP8 confirm = human SENP8 inhibition, confirmed; Recombinant SENP8, Z-RLRGG-aminoluciferin luminescence, 60 min; hit rate 40% among 6,200; inhibition, % at 12.5 µM; shares compounds with SENP7 inh;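 active means mean inhibition across replicates above about 50%, limit read from the data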
SENP6 confirm = confirmation of human SENP6 protease inhibitors; inhibition, % at 12.5 µM; shares compounds with SENP7 inh; recombinant SENP6, Z-RLRGG-aminoluciferin luminescence; hit rate 58% among 6,200
SENP7 conf = human SENP7 inhibition, confirmed; shares compounds with SENP7 inh; recombinant SENP7, Z-RLRGG-aminoluciferin luminescence, 40 min; inhibition, % at 12.5 µM; hit rate 69% among 6,200; AID 488917
Casp3 SENP sel = caspase-3 inhibition (SENP selectivity assay); hit rate 60% among 6,200; shares compounds with SENP7 inh; purified caspase-3, Z-DEVD-aminoluciferin luminescence, 60 min; inhibition, % at 12.5 µM;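 active means mean inhibition above about 50%, limit read from the data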
Target sequence (P42574 28-227 limits assumed): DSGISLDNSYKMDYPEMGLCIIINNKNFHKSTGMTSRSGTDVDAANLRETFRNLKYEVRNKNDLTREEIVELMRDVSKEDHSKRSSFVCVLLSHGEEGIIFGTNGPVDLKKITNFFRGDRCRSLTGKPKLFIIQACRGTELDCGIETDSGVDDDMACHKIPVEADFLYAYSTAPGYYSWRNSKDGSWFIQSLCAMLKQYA
SENP luc ctr = counter-screen for SENP inhibitors: luminescence interference. shares compounds with SENP7 inh. Pre-incubated SENP8/Z-RLRGG-aminoluciferin, luciferase luminescence interference. inhibition, % at 12.5 µM. hit rate 39% among 6,200. AID 488919;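 active means mean inhibition above about 50% when retested at one dose, limit read from the data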
A number is an active result; 0 = inactive; - = not tested or not shown.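 How the source made its calls, unless noted: active means mean inhibition above about 50% in the one-dose retest (limit read from the data); inactive means the rest.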

SMILES	SENP6 inh	SENP7 inh	AHR activator	EBI2 block	SENP8 block-1	SENP8 block-2	SENP8 confirm	SENP6 confirm	SENP7 conf	Casp3 SENP sel	SENP luc ctr
NC(=O)c1cccnc1Sc1ccc(Cl)cc1	0	0	0	0	0	0	-	-	-	-	-
CCOc1ccc(OCc2ccc(C(=O)O)o2)cc1	97	96	0	0	0	94	96	99	102	80	97
CN(C)S(=O)(=O)c1cccc(-c2nnc(SCC(=O)NCCCCCC(=O)O)n2-c2ccc(F)cc2)c1	0	0	0	0	0	0	-	-	-	-	-
COc1cccc(N2CCN(c3ccc4nnc(CCC(=O)Nc5cccc(C(C)=O)c5)n4n3)CC2)c1	0	0	0	0	0	0	-	-	-	-	-
O=C(COc1ccccc1Cl)N1CCN(c2ccccn2)CC1	0	0	0	0	0	0	-	-	-	-	-
COc1cccc(C(=O)O/N=C(\N)c2ccncc2)c1OC	0	0	0	0	0	0	-	-	-	-	-
COc1ccc(-c2noc(N3CCC(C(=O)Nc4ccccc4F)CC3)n2)cc1	0	0	0	0	0	0	-	-	-	-	-
Cc1ccc(-c2ccc3c(c2)O[C@H](CN(C)C(=O)Nc2ccc(C(F)(F)F)cc2)[C@H](C)CN([C@H](C)CO)S3(=O)=O)cc1	-	-	-	0	0	-	-	-	-	-	-
O=C(Oc1ccccc1N1C(=O)C2CC=CCC2C1=O)c1ccc(Br)cc1 (stereo unspecified)	0	0	0	0	0	0	-	-	-	-	-
O=C1CSC2=NCN(c3ccc4c(c3)OCO4)CN12	0	0	0	0	0	0	-	-	-	-	-
CC(NC(=O)c1ccccc1)C(=O)N/N=C/c1cccc([N+](=O)[O-])c1 (stereo unspecified)	0	0	0	0	0	0	-	-	-	-	-
O=C(O)c1cc(-c2ccccc2)n[nH]1	0	0	0	0	0	0	-	-	-	-	-
CC(=O)Nc1ccc2oc(-c3cc(F)c(F)cc3Cl)nc2c1	0	67	0	0	0	0	0	0	0	0	0
Cc1ccc(C(=O)Nc2nc3ccc(S(C)(=O)=O)cc3s2)s1	68	0	0	0	0	51	0	53	0	62	0
O=C(O)c1ccc(N/N=C/c2ccc(C(F)(F)F)cc2)cc1	101	98	0	0	0	96	99	99	102	94	98
Cc1cc(=O)[nH]c(SCC(=O)NCCC2=CCCCC2)n1	0	0	0	0	0	0	-	-	-	-	-
CC1CCN(C(=O)C2c3ccccc3C(=O)N3CCc4ccccc4C23)CC1 (stereo unspecified)	0	0	0	0	0	0	-	-	-	-	-
c1ccc(Cn2c(-c3ccco3)nc3nc4ccccc4nc32)cc1	89	52	0	0	0	75	0	82	96	82	0
Cc1ccccc1OCC(=O)O/N=C(\N)Cc1cccs1	0	0	0	0	0	0	-	-	-	-	-
CCC(=O)Nc1cccc(-c2cnc3ccccc3n2)c1	0	0	0	0	0	0	-	-	-	-	-
O=C1C(=C(O)c2ccccc2)C(=O)c2ccccc21	74	0	0	0	66	0	0	0	0	0	0
O=[N+]([O-])c1cccc(-c2nnc(-c3ccccc3)o2)c1	0	0	0	0	0	0	-	-	-	-	-
COc1ccc(C(=O)CCC(=O)N2CCN(c3cccc(Cl)c3)CC2)cc1	0	0	0	0	0	0	-	-	-	-	-
Cc1ccc(C(=O)N/C(=C\c2ccc(-c3ccccc3[N+](=O)[O-])o2)C(=O)NCCCN(C)C)cc1	50	0	0	0	0	0	0	0	0	0	0
COc1ccc(-c2[nH]c(-c3ccccc3)nc2SCC(=O)NC2CCCC2)cc1	0	0	0	0	0	0	-	-	-	-	-
SMILES	SENP6 inh	SENP7 inh	AHR activator	EBI2 block	SENP8 block-1	SENP8 block-2	SENP8 confirm	SENP6 confirm	SENP7 conf	Casp3 SENP sel	SENP luc ctr
CC(=O)NC(C)(c1ccccc1)c1nc(-c2cccc3cccnc23)cs1 (stereo unspecified)	-	-	-	0	0	-	-	-	-	-	-
COc1ccc(-c2cc3c(nn2)-c2ccccc2C3=O)cc1	97	99	0	51	43	96	0	0	0	0	0
CC(C)(C)c1ccc(/C=N/Nc2ccc(C(=O)O)cc2)cc1	100	99	0	0	0	96	100	101	104	94	99
Cn1c(N/N=C2\CCCc3ccccc32)nc2c1c(=O)n(Cc1ccccc1)c(=O)n2C	0	0	0	0	0	0	-	-	-	-	-
Cc1ccc(/C=C2\OC(=O)c3ccccc32)cc1	68	86	0	0	0	56	0	0	0	0	0
CCOc1ccccc1N1CCN(CC(=O)NCCc2ccc(S(N)(=O)=O)cc2)CC1	0	0	0	0	0	0	-	-	-	-	-
Cn1cc(Br)c(C(=O)Nc2ncc(Br)s2)n1	0	70	0	0	0	0	0	0	0	0	0
Cc1cc(C)cc(NC(=O)CSc2nc(CSc3ccc(Cl)cc3)cc(=O)[nH]2)c1	0	0	0	0	0	0	-	-	-	-	-
Cc1nc2c3cnn(-c4ccc(C)c(C)c4)c3ncn2n1	58	0	0	0	0	0	0	0	68	79	0
c1ccc2nc(-c3ccncc3)ccc2c1	53	0	0	0	0	0	0	0	60	67	0
CN(C)c1ccc(CNCCC(Cc2ccccc2)c2ccco2)cc1 (stereo unspecified)	0	0	0	0	0	0	-	-	-	-	-
O=C1CN(C(=O)c2ccc(Cl)c(S(=O)(=O)N3CCc4ccccc43)c2)c2ccccc2N1	60.6	0	0	0	0	0	0	0	0	0	0
Cc1cccc2c(=O)n3c(cc12)-c1[nH]c2ccccc2c1CC3	-	-	-	0	0	-	-	-	-	-	-
CSc1nc(-c2ccccc2)nc(N)c1C(C)=O	0	0	0	-	-	0	-	-	-	-	-
O=c1oc2ccccc2cc1-c1nc(-c2ccccc2)no1	0	81.5	0	0	0	56.9	0	0	0	0	0
CSc1ccc(C2NN=C(c3ccccc3)S2)cc1 (stereo unspecified)	92	99	0	0	0	93	52	53	0	60	0
COc1ccc(OC)c(NC(=O)COC(=O)CCCN=C2NS(=O)(=O)c3ccccc32)c1	0	0	0	0	0	0	-	-	-	-	-
Cc1cc(C)c(NC(=O)CNC(=O)c2ccc3ncsc3c2)c(C)c1	0	0	0	0	0	0	-	-	-	-	-
O=C(/C=C/Nc1ccc([N+](=O)[O-])cc1Br)c1cccc2ccccc12	87.2	85.6	0	0	0	0	0	0	0	0	0
